Assay results from PubChem BioAssay AID629 (Emory University Molecular Libraries Screening Center, 2007).
Hit rate of the full screen: of about 86,000 compounds, about 1,400 (1.6%) were called active. Shown is part of a subset that was picked to be rich in actives. Values without a mark were called inactive. Rule as the data show it: active = inhibition above about 50%; inactive = the rest.

What follows are molecules tested against Estrogen receptor (Homo sapiens) (UniProt P03372) (assay: ERα–SRC-1 coactivator interaction inhibitors, primary screen, biochemical, TR-FRET, ERα LBD, estradiol-bound (AID 629;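 also: 0% = receptor plus peptide control and 100% = peptide only without receptor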)). Settings: TR-FRET ER-alpha LBD / SRC-1 peptide, at 25.6 µM, active compounds read high.
Sequence of Estrogen receptor (Homo sapiens) (P03372 whole entry, looked up, the tested form may be a part): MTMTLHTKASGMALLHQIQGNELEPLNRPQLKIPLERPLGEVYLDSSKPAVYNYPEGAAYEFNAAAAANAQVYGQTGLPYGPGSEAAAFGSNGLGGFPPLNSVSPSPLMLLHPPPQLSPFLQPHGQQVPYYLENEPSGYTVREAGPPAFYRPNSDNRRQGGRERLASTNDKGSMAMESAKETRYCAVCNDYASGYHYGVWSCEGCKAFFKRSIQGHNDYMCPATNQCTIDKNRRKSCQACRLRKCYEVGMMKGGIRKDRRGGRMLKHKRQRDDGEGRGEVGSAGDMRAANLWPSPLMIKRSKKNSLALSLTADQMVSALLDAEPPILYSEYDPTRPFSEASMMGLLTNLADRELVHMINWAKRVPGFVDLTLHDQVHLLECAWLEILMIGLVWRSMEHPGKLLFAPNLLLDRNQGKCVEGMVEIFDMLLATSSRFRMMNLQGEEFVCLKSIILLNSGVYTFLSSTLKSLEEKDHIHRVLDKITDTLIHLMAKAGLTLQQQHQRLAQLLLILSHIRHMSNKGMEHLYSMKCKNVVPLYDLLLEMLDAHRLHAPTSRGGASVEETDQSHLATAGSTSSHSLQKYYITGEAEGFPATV

With CCCC(C)n1[nH]c(=O)c2c(C)cc(C)nc21 (centres undefined) as the molecule, how does the inhibition read?
Its inhibition is -5.08%.

COC(=O)c1[nH]c2ccccc2c1NC(=O)CN1CCCc2ccccc21 was tested. Which inhibition did it give?
Its inhibition is 66.9% [fluorescence artefact?] (active).

O=C(c1ccc2c(c1)OCO2)N1CCOCC1 was tested. Which inhibition did it give?
The inhibition was -17.2%.

For CCOc1cc(N2CCOCC2)c(OCC)cc1NC(=O)COc1cccc2cccnc12, which inhibition is on record?
Its inhibition is 94.2% [fluorescence artefact?] (active).

CCN(CC)CC(=O)c1c[nH]c2ccc(OC)cc12 was tested. Which inhibition did it give?
Its inhibition is -8.61%.

How did the inhibition turn out when O=S(=O)(NCC1OCCc2ccccc21)c1ccccc1 (centres undefined) was run?
The inhibition was -3.46%.

For Cc1nc(N2CCN(c3ncccn3)CC2)c2oc3ccccc3c2n1, which inhibition is on record?
Its inhibition is 54.3% [fluorescence artefact?] (active).

For CCC(C)n1[nH]c(=O)cc1N (centres undefined), which inhibition is on record?
Its inhibition is 60.4% (active).

How did the inhibition turn out when O=C(c1cccc(F)c1)N1CCC(O)(c2cccnc2)CC1 was run?
The inhibition was 1.95%.

Which inhibition does the source give for CC(C)CCNC(=O)CC1C(=O)N(Cc2ccccc2)C(C)c2nc3ccccc3n21 (centres undefined) here?
The inhibition was -8.13%.

Which inhibition does the source give for COCCn1c(SCc2nnc(-c3ccc(OC)c(OC)c3)o2)nc2sc3c(c2c1=O)CCC3 here?
Its inhibition is -16.5%.

For O=C(CN1CCN(C(=O)c2ccco2)CC1)Nc1ccc2c(c1)OCO2, which inhibition is on record?
The inhibition was -22.6%.

How did the inhibition turn out when O=C(CSc1nc2cccnc2n1Cc1ccccc1)N1CCc2ccccc21 was run?
The inhibition was 34.4%.

With CCCCNC(=O)C1(c2ccc(OC)cc2)CCOCC1 as the molecule, how does the inhibition read?
The inhibition was 25.4%.

How did the inhibition turn out when O=C(c1cc2sccc2n1Cc1ccc(F)cc1)N1CCc2ccccc21 was run?
Its inhibition is -24.7%.

O=C(NCc1ccco1)c1cccn2c(=O)c3cc(Br)ccc3nc12 was tested. Which inhibition did it give?
The inhibition was 56.4% [fluorescence artefact?] (active).

Cc1cccn2c(=O)c(/C=C(\C#N)S(=O)(=O)c3ccc(Cl)cc3)c(N3CCC(C(N)=O)CC3)nc12 was tested. Which inhibition did it give?
Its inhibition is -0.02%.

For CC(=O)NC1=NN(C(C)=O)C(C)(c2ccc(Cl)s2)S1 (centres undefined), which inhibition is on record?
The inhibition was 2.57%.

Cc1ccc(NC(=S)NC(NC(=O)Cc2cccc3ccccc23)C(Cl)(Cl)Cl)cc1 (centres undefined) was tested. Which inhibition did it give?
The inhibition was 57% [fluorescence artefact?] (active).

CCN1CCN(C(c2cccnc2)c2cc(Cl)c3cccnc3c2O)CC1 (centres undefined) was tested. Which inhibition did it give?
Its inhibition is 65.6% [fluorescence artefact?] (active).

CS(=O)(=O)n1nc(-c2ccccc2)nc1NCc1ccco1 was tested. Which inhibition did it give?
The inhibition was -3%.

For O=c1c2ccccc2nnn1CSc1nnnn1-c1ccccc1, which inhibition is on record?
The inhibition was -0.34%.

O=C(COC(=O)C12CC3CC(CC(C3)C1)C2)NCc1ccco1 was tested. Which inhibition did it give?
The inhibition was 21%.

With CC1(c2ccccc2Cl)NC(=O)N(CC(=O)NC(=O)NCc2ccco2)C1=O (centres undefined) as the molecule, how does the inhibition read?
Its inhibition is 9.78%.

Which inhibition does the source give for Cc1cc(C)n(-c2nnc(C)n2NC(=O)c2cccc(Cl)c2)n1 here?
Its inhibition is -8.09%.

For CCCc1noc2c1/C(=N\O)CCC2, which inhibition is on record?
Its inhibition is -11.6%.

With Cc1ccc(OC(=O)c2ccccc2C(=O)OCC(F)(F)C(F)F)cc1 as the molecule, how does the inhibition read?
Its inhibition is -6.39%.

COc1ccc(OC)c2c1sc(=NC(=O)CN1C(=O)CCC1=O)n2C was tested. Which inhibition did it give?
Its inhibition is 28.2%.

With CSc1ccc(S(=O)(=O)NC2CCCCC2)cc1 as the molecule, how does the inhibition read?
The inhibition was 6.27%.

For OC(CN=c1sc2ccccc2n1CC(O)COc1ccccc1)COc1ccccc1 (centres undefined), which inhibition is on record?
The inhibition was -21.1%.

Which inhibition does the source give for COc1cccc(-c2nn(C)c3sc(C(=O)N4CCN(c5ccccc5)CC4)cc23)c1 here?
Its inhibition is 6.81%.

For O=C(c1cccnc1NCc1ccccc1)N1CCOCC1, which inhibition is on record?
The inhibition was -6.49%.

Which inhibition does the source give for CC(C)(C)n1nnnc1C(c1ccc(Cl)cc1)N1CCSCC1 (centres undefined) here?
Its inhibition is -5.89%.

Which inhibition does the source give for CCn1c(=N)c(C(=O)NCCCOC)cc2c(=O)n3cccc(C)c3nc21 here?
Its inhibition is -7.26%.
